From PubChem BioAssay AID1159580 (chemical genetic matrix, 2015)
Where “and” joins values, the source holds several entries; their conditions need not be identical. Identical values can stand only once. Screen size: about 5,500 compounds; about 2,000 (36%) were called active. About 18% were inconclusive and are not listed. Rule as the data show it: active = normalized growth mostly below about 0.91 (no sharp cut-off); inconclusive = no clear call, values can overlap the other calls; inactive = mostly above about 0.92. The list shows a part of the results.

Test: chemical genetic growth profiling, strain panel (AID 1159580);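 also: tested at 20 µM; growth read once vehicle control cultures reached saturation at 30 °C; 1 = growth at the plate median or of vehicle wells; lower values mean less growth of the strain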
Conditions: S. cerevisiae deletion strains, growth OD

Measured: normalized growth

COc1c2ccccc2nc2occc12
active: locus YBR009C, strain hhf1, stronger effect = lower value 0.867 | locus YCL016C, strain dcc1, stronger effect = lower value 0.9 | locus YCL069W, strain vba3, stronger effect = lower value 0.882 | locus YDL192W, strain arf1, stronger effect = lower value 0.89 | locus YDR101C, strain arx1, stronger effect = lower value 0.876 | locus YDR195W, strain ref2 1.32 [resistant] | locus YDR502C, strain sam2, stronger effect = lower value 0.918 | locus YER015W, strain faa2, stronger effect = lower value 0.923 | locus YER155C, strain BEM2 (second series), stronger effect = lower value 0.648 | locus YGL086W, strain mad1, stronger effect = lower value 0.907 | locus YGL240W, strain doc1, stronger effect = lower value 0.791 | locus YGR135W, strain pre9, stronger effect = lower value 0.888 | locus YGR252W, strain gcn5, stronger effect = lower value 0.728 | locus YHR142W, strain chs7, stronger effect = lower value 0.842 | locus YHR200W, strain rpn10, stronger effect = lower value 0.882 | locus YJL164C, strain tpk1, stronger effect = lower value 0.907 | locus YJL166W, strain qcr8, stronger effect = lower value 0.901 | locus YKR001C, strain vps1, stronger effect = lower value 0.766 | locus YLL001W, strain dnm1, stronger effect = lower value 0.872 | locus YLR320W, strain mms22, stronger effect = lower value 0.871 | locus YLR330W, strain CHS5, stronger effect = lower value 0.917 | locus YLR371W, strain rom2, stronger effect = lower value 0.81 | locus YLR418C, strain cdc73, stronger effect = lower value 0.744 | locus YML032C, strain rad52, stronger effect = lower value 0.786 | locus YMR058W, strain fet3, stronger effect = lower value 0.894 | locus YNL071W, strain lat1, stronger effect = lower value 0.914 | locus YNL248C, strain rpa49, stronger effect = lower value 0.75 | locus YOL147C, strain pex11, stronger effect = lower value 0.924 | locus YOR001W, strain rrp6, stronger effect = lower value 0.89 | locus YOR083W, strain WHI5, stronger effect = lower value 0.852 | locus YOR106W, strain vam3, stronger effect = lower value 0.824 | locus YOR184W, strain ser1, stronger effect = lower value 0.855 | locus YOR270C, strain vph1, stronger effect = lower value 0.73 | locus YOR290C, strain snf2, stronger effect = lower value 0.858 | locus YPL051W, strain arl3, stronger effect = lower value 0.892 | locus YPL078C, strain atp4, stronger effect = lower value 0.842 | locus YPL106C, strain sse1, stronger effect = lower value 0.826 | strain wtn01, stronger effect = lower value 0.894
0.873 (inactive) and 0.874 (active): locus YJL095W, strain BCK1, stronger effect = lower value
inactive: locus YAL013W, strain DEP1, stronger effect = lower value 0.918 | locus YAL021C, strain ccr4, stronger effect = lower value 0.943 | locus YAL026C, strain drs2, stronger effect = lower value 0.914 | locus YAL030W, strain snc1, stronger effect = lower value 0.971 | locus YBL061C, strain skt5, stronger effect = lower value 0.956 | locus YBR021W, strain FUR4, stronger effect = lower value 0.993 | locus YBR023C, strain chs3, stronger effect = lower value 0.926 | locus YBR171W, strain sec66, stronger effect = lower value 0.942 | locus YBR229C, strain ROT2, stronger effect = lower value 1 | locus YBR231C, strain swc5, stronger effect = lower value 0.969 | locus YBR279W, strain paf1, stronger effect = lower value 0.949 | locus YCL011C, strain gbp2, stronger effect = lower value 0.913 | locus YCL029C, strain bik1, stronger effect = lower value 0.953 | locus YCR088W, strain abp1, stronger effect = lower value 0.991 | locus YDL005C, strain med2, stronger effect = lower value 0.972 | locus YDL035C, strain GPR1, stronger effect = lower value 0.929 | locus YDL040C, strain nat1, stronger effect = lower value 0.982 | locus YDL074C, strain BRE1, stronger effect = lower value 0.867 | locus YDL101C, strain DUN1, stronger effect = lower value 0.934 | locus YDL185W, strain tfp1, stronger effect = lower value 0.99 | locus YDR001C, strain nth1, stronger effect = lower value 0.966 | locus YDR069C, strain doa4, stronger effect = lower value 0.942 | locus YDR137W, strain rgp1, stronger effect = lower value 0.93 | locus YDR159W, strain sac3, stronger effect = lower value 0.931 | locus YDR162C, strain NBP2, stronger effect = lower value 0.926 | locus YDR297W, strain sur2, stronger effect = lower value 0.97 | locus YDR318W, strain mcm21, stronger effect = lower value 0.928 | locus YDR334W, strain swr1, stronger effect = lower value 0.945 | locus YDR335W, strain msn5, stronger effect = lower value 0.938 | locus YDR388W, stronger effect = lower value 0.993 | locus YDR392W, strain spt3, stronger effect = lower value 0.767 | locus YEL003W, strain gim4, stronger effect = lower value 0.941 | locus YEL037C, strain rad23, stronger effect = lower value 0.954 | locus YEL061C, strain CIN8 (second series), stronger effect = lower value 0.976 | locus YEL061C, strain CIN8, stronger effect = lower value 0.993 | locus YER016W, strain bim1, stronger effect = lower value 0.981 | locus YER110C, stronger effect = lower value 0.937 | locus YER111C, strain swi4, stronger effect = lower value 0.981 | locus YER155C, strain BEM2, stronger effect = lower value 1.02 | locus YER167W, strain BCK2, stronger effect = lower value 0.941 | locus YFR010W, strain ubp6, stronger effect = lower value 0.919 | locus YGL078C, strain dbp3, stronger effect = lower value 0.944 | locus YGL167C, strain pmr1, stronger effect = lower value 0.949 | locus YGL173C, strain kem1, stronger effect = lower value 0.941 | locus YGL227W, strain vid30, stronger effect = lower value 0.989 | locus YGL248W, strain PDE1, stronger effect = lower value 0.929 | locus YGL253W, strain hxk2, stronger effect = lower value 0.946 | locus YHR013C, strain ard1, stronger effect = lower value 0.967 | locus YHR027C, strain rpn1, stronger effect = lower value 0.932 | locus YHR030C, strain SLT2, stronger effect = lower value 1 and 0.88 | locus YHR079C, strain IRE1 (second series), stronger effect = lower value 0.994 | locus YHR079C, strain IRE1, stronger effect = lower value 0.868 | locus YHR094C, strain hxt1, stronger effect = lower value 1.01 | locus YHR129C, strain ARP1, stronger effect = lower value 0.967 | locus YIL066C, strain RNR3, stronger effect = lower value 0.91 | locus YIL073C, strain SPO22, stronger effect = lower value 0.939 | locus YIL125W, strain kgd1, stronger effect = lower value 0.981 | locus YIR030C, strain dcg1, stronger effect = lower value 0.992 | locus YJL092W, strain hpr5, stronger effect = lower value 0.954 | locus YJL095W, strain BCK1 (second series), stronger effect = lower value 0.968 | locus YJL115W, strain asf1, stronger effect = lower value 0.947 | locus YJL129C, strain trk1, stronger effect = lower value 1.02 | locus YJL134W, strain LCB3, stronger effect = lower value 1.01 | locus YJL154C, strain vps35, stronger effect = lower value 0.979 | locus YJL168C, strain set2, stronger effect = lower value 0.991 | locus YJL187C, strain SWE1 (second series), stronger effect = lower value 0.927 | locus YJL187C, strain SWE1, stronger effect = lower value 0.968 | locus YJR066W, strain TOR1, stronger effect = lower value 0.894 | locus YKL009W, strain mrt4, stronger effect = lower value 0.881 | locus YKL068W, stronger effect = lower value 1.02 | locus YKL085W, strain MDH1 (second series), stronger effect = lower value 0.984 | locus YKL085W, strain MDH1, stronger effect = lower value 0.984 | locus YKL160W, strain elf1, stronger effect = lower value 0.917 | locus YKR026C, strain gcn3, stronger effect = lower value 0.982 | locus YKR091W, strain srl3, stronger effect = lower value 0.969 | locus YLL026W, stronger effect = lower value 0.974 | locus YLL041C, strain sdh2, stronger effect = lower value 0.963 | locus YLR027C, strain aat2, stronger effect = lower value 0.946 | locus YLR039C, strain RIC1, stronger effect = lower value 0.925 | locus YLR058C, strain SHM2, stronger effect = lower value 0.957 | locus YLR102C, strain apc9, stronger effect = lower value 1 | locus YLR113W, strain HOG1, stronger effect = lower value 0.872 | locus YLR221C, strain rsa3, stronger effect = lower value 0.927 | locus YLR258W, strain gsy2, stronger effect = lower value 0.938 | locus YLR262C, strain YPT6 (second series), stronger effect = lower value 0.884 | locus YLR262C, strain YPT6, stronger effect = lower value 1.04 | locus YLR268W, strain sec22, stronger effect = lower value 0.896 | locus YLR342W, strain FKS1, stronger effect = lower value 0.974 | locus YLR357W, strain rsc2, stronger effect = lower value 1.04 | locus YLR370C, strain arc18, stronger effect = lower value 0.967 | locus YLR384C, strain iki3, stronger effect = lower value 0.981 | locus YML016C, strain PPZ1, stronger effect = lower value 0.975 | locus YML120C, strain ndi1, stronger effect = lower value 0.915 | locus YML124C, strain tub3, stronger effect = lower value 0.978 | locus YMR078C, strain ctf18, stronger effect = lower value 0.974 | locus YMR125W, strain sto1, stronger effect = lower value 0.983 | locus YMR129W, stronger effect = lower value 0.975 | locus YMR205C, strain PFK2, stronger effect = lower value 0.938 | locus YMR223W, strain ubp8, stronger effect = lower value 0.912 | locus YMR231W, strain pep5, stronger effect = lower value 0.994 | locus YMR263W, strain SAP30, stronger effect = lower value 0.952 | locus YMR307W, strain GAS1, stronger effect = lower value 1.15 | locus YNL067W, strain RPL9B, stronger effect = lower value 0.951 | locus YNL128W, strain TEP1, stronger effect = lower value 0.952 | locus YNL153C, strain GIM3, stronger effect = lower value 0.889 | locus YNL183C, strain NPR1, stronger effect = lower value 0.865 | locus YNL209W, strain ssb2, stronger effect = lower value 0.952 | locus YNL233W, strain BNI4, stronger effect = lower value 0.888 | locus YNL250W, strain rad50, stronger effect = lower value 0.963 | locus YNL271C, strain bni1, stronger effect = lower value 0.985 | locus YNL298W, strain CLA4, stronger effect = lower value 0.909 | locus YNL307C, strain MCK1, stronger effect = lower value 0.908 | locus YNL322C, strain KRE1 (second series), stronger effect = lower value 0.982 | locus YNR049C, strain mso1, stronger effect = lower value 0.983 | locus YNR052C, strain pop2, stronger effect = lower value 0.955 | locus YOL012C, strain htz1 1.22 | locus YOR061W, strain CKA2, stronger effect = lower value 0.962 | locus YOR069W, strain VPS5, stronger effect = lower value 0.985 | locus YOR070C, strain gyp1, stronger effect = lower value 0.965 | locus YOR080W, strain dia2, stronger effect = lower value 0.962 | locus YOR136W, strain idh2, stronger effect = lower value 0.978 | locus YOR144C, strain elg1, stronger effect = lower value 0.97 | locus YOR231W, strain MKK1, stronger effect = lower value 0.861 | locus YOR265W, strain rbl2, stronger effect = lower value 0.98 | locus YOR316C, strain cot1, stronger effect = lower value 1.02 | locus YPL240C, strain hsp82, stronger effect = lower value 0.973 | locus YPL256C, strain CLN2, stronger effect = lower value 0.981 | locus YPR119W, strain clb2, stronger effect = lower value 1 | locus YPR141C, strain kar3, stronger effect = lower value 1.04 | locus YPR163C, strain tif3, stronger effect = lower value 0.925 | locus YPR167C, strain met16, stronger effect = lower value 0.953
